According to PubChem BioAssay AID1063 (University of Pittsburgh Molecular Library Screening Center, 2008):
In all, about 200,000 compounds went through this assay and about 18,000 (9%) were called active. Cut-off read from the data, not from the text of the source: active = inhibition above about 50%; inactive = the rest. Many of the other results were omitted from the sample, so actives are more common in it than they were.

Assay: antileishmanial activity against promastigotes – primary screen (AID 1063);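 note: promastigotes grown with compound for 44 hours at 28 °C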
Conditions: Leishmania major promastigotes, resazurin fluorescence viability; at 10 µM; hits give high values

Row | SMILES | inhibition
1 | CC(Oc1cccc(NC(=O)c2cccs2)c1)C(=O)c1ccccc1 (stereo unspecified) | 16.5% (inactive)
2 | CN(c1ccccc1)S(=O)(=O)c1ccc(Cl)c(C(=O)OCC(=O)N2CCOCC2)c1 | 1.28% (inactive)
3 | CC(=O)NC(NC(=S)Nc1c(C)n(C)n(-c2ccccc2)c1=O)C(Cl)(Cl)Cl (stereo unspecified) | -10.3% (inactive)
4 | O=C(CSc1ccc([N+](=O)[O-])cn1)Nc1ccc(N2CCOCC2)cc1 | -2.33% (inactive)
5 | Cc1cc(C)c([N+](=O)[O-])cc1-c1ccc(/C=N/NC(=O)c2nonc2N)o1 | 14.1% (inactive)
6 | COc1ccc(C(=O)Nc2ccc(S(=O)(=O)NC(C)C)cc2)cc1 | -3.72% (inactive)
7 | COc1ccc(S(=O)(=O)N2CCN(C(=O)c3cc(C)oc3C)CC2)cc1 | 8.89% (inactive)
8 | O=C(O)Cc1sc(-c2ccccc2)nc1-c1cccs1 | -7.68% (inactive)
9 | CN(C)C(CNC(=O)c1cccc(C#N)c1)c1ccco1 (stereo unspecified) | 3.86% (inactive)
10 | Cc1nc([N+](=O)[O-])c(NCCCO)n1Cc1ccccc1 | 10.7% (inactive)
11 | Cc1cc(NC(=O)CCC(=O)N(c2cccc(F)c2)C(C(=O)NC2CCCC2)c2ccncc2)no1 (stereo unspecified) | -6.83% (inactive)
12 | Cc1csc(NC(=S)Nc2cccc(Cl)c2)n1 | 9.23% (inactive)
13 | CC(C)(C)NC(=O)NC(=O)COC(=O)Cc1ccc(Cl)cc1Cl | -4.1% (inactive)
14 | COc1ccc2ccccc2c1CNCc1ccccn1 | 52.1% (active)
15 | COc1ccc(CN2CN(C3CCCC3)CSC2=S)cc1 | 5.66% (inactive)
16 | O=C(CN1CCCC1)N1CCN(c2ccccc2)CC1 | -4.42% (inactive)
17 | Fc1cccc(Cc2noc(CN3CCN(c4cnccn4)CC3)n2)c1 | -3.37% (inactive)
18 | O=C(CNC(=O)c1cc2c(s1)CCC2)Nc1ccccc1Br | -6.67% (inactive)
19 | O=C(CSc1nnc(-c2ccncc2)o1)NCc1ccc(Cl)cc1 | -6.74% (inactive)
20 | Cc1ccc(S(=O)(=O)C(C#N)c2nc3ccccc3nc2N2CCCC2)cc1C (stereo unspecified) | -2.26% (inactive)
21 | CC(=O)Nc1cc(C(=O)O)ccc1S(=O)(=O)c1ccc(Cl)cc1 | -5.9% (inactive)

Row | SMILES | inhibition
22 | CCNC(=S)NNC(=O)C1CCN(Cc2ccccc2)CC1 | -3.47% (inactive)
23 | CNC(=O)C(=O)N/N=C/c1ccccn1 | -7.18% (inactive)
24 | CC1(C)CC(=O)C(CC(=O)N2CCC(Cc3ccccc3)CC2)C(=O)C1 | -0.44% (inactive)
25 | Cn1ccc(=NC=C(C#N)C#N)c2ccccc21 | 7.93% (inactive)
26 | OCC1(Cc2ccccc2C(F)(F)F)CCN(Cc2cccc3cnccc23)CC1 | 88.2% (active)
27 | CC(C)C(C)(C#N)NC(=O)CSc1nncn1-c1ccccc1 (stereo unspecified) | -0.78% (inactive)
28 | COCCCNC(=O)c1ccc2c(c1)ncn2-c1ccccc1OC | -1.51% (inactive)
29 | C=CCn1c(=N)n(CC(O)COc2ccc(OC)cc2)c2ccccc21 (stereo unspecified) | 34.9% (inactive)
30 | Cc1cccc(C(=O)NC(=S)N2CCN(c3ccc([N+](=O)[O-])cc3)CC2)c1 | 36.9% (inactive)
31 | O=C(Nc1cccc(C(F)(F)F)c1)c1ccc(N2CCNCC2)c([N+](=O)[O-])c1 | 100% (active)
32 | COc1cc(/C=N/n2c(C)n[nH]c2=S)ccc1OCc1ccccc1 | 36.4% (inactive)
33 | Cc1cccc(C(=O)NCC(=O)OCC(=O)N2CC3(C)CC2CC(C)(C)C3)c1 (stereo unspecified) | 43.9% (inactive)
34 | CCOC(=O)NC(=O)/C(C#N)=C\c1ccccc1 | -7% (inactive)
35 | O=C(/C=C/c1ccc(F)cc1)Nc1cccc(S(=O)(=O)Nc2cccc(C(F)(F)F)c2)c1 | 50.4% (active)
36 | O=[N+]([O-])c1cccc(/C([O-])=C(/C(=S)Nc2ccccc2F)[n+]2ccccc2)c1 | -0.54% (inactive)
37 | CC1=CC(C)(C)Nc2ccc(OC(=O)C(Cc3ccccc3)N3C(=O)C4CCCCC4C3=O)cc21 (stereo unspecified) | 65.6% (active)
38 | O=C(COc1ccc2ccccc2c1)N1CCN(C(=O)c2cccs2)CC1 | -4.2% (inactive)
39 | COC(=O)C1=C(C(=O)OC)C(c2cc([N+](=O)[O-])ccc2O)c2sc(=O)[nH]c2S1 (stereo unspecified) | -11.4% (inactive)
40 | Cc1cc(OCC(=O)NC2CCN(C)CC2)ccc1[N+](=O)[O-] | 55% (active)
41 | CCNC(=O)NNC(=O)C1CC(c2cccs2)=NO1 (stereo unspecified) | -8.39% (inactive)
42 | CCn1c(SCC(=O)Nc2nccs2)nnc1-c1ccco1 | 0.22% (inactive)

Row | SMILES | inhibition
43 | CC(=O)c1ccc(N=C2SCCCN2C(=O)C2CCCCC2)cc1 | 85.8% (active)
44 | CCN(CC)P(=O)(Nc1ccc(SC(F)F)cc1)c1ccc(N(C)C)cc1NC(=O)c1ccco1 (stereo unspecified) | 85.2% (active)
45 | CN(C)S(=O)(=O)c1cccc(C(=O)Nc2cccnc2)c1 | -3.68% (inactive)
46 | O=C(Nc1c2c(nc3ccccc13)CCCC2)c1ccccc1Br | 6.31% (inactive)
47 | COc1cccc(CN(C)CC(=O)Nc2sc3c(c2C#N)CCC3)c1 | -4.03% (inactive)
48 | COC(=O)c1ccc(CSc2nncn2N)cc1 | -3.29% (inactive)
49 | CCOC(=O)Cn1nnnc1C | -3.4% (inactive)
50 | CSc1ccc(S(=O)(=O)NC2CCCCC2)cc1 | -2.31% (inactive)
51 | CCC(C)(C)NC(=O)CN(Cc1cccs1)C(=O)CNS(=O)(=O)c1ccc(F)cc1 | -4.43% (inactive)
52 | O=c1c2c(nc3n1CCCCC3)sc1c(O)cccc12 | -1.41% (inactive)
53 | CCOc1ccc(NC(=S)N2CCC(N(C)CC3CCCO3)CC2)cc1 (stereo unspecified) | 96.2% (active)
54 | CCOCCCNCc1ccc(OCc2ccc(F)cc2)c(OC)c1 | 97.1% (active)
55 | C/C(=N/NC(=O)CCc1ccccc1)c1ccco1 | 11.8% (inactive)
56 | COC(=O)c1ccc(CN2CCN(CCCc3ccccc3)C(CCO)C2)cc1 (stereo unspecified) | 83.9% (active)
57 | CCOC(=O)c1sc(/N=C/C2=C(O)CC(C)(C)CC2=O)c(C(=O)OCC)c1C | -3.8% (inactive)
58 | C(=N\Nc1ccc2ccccc2n1)/c1ccc2c(c1)OCO2 | 52.1% (active)
59 | CCCOc1ccc(NC(=O)CC2C(=O)N(C)C(=S)N2Cc2ccc3c(c2)OCO3)cc1 (stereo unspecified) | 3.31% (inactive)
60 | C=CCn1c(CC(=O)Nc2cccc(OC)c2)nnc1SCC(=O)NC1CCCCC1 | -2.71% (inactive)
61 | COc1ccccc1N1CCN(/N=C\C(Br)=C\c2ccccc2)CC1 | -5.39% (inactive)
